Assay [1] has as its target Pyruvate kinase (Leishmania mexicana) (UniProt Q27686). As to the kind of experiment: qHTS Validation Assay for Inhibitors of Leishmania Mexicana Pyruvate Kinase (AID 945). Note: potency is the fitted concentration of half-maximal effect. As to conditions: purified L. mexicana pyruvate kinase, enzyme activity, E451W mutant enzyme; series mostly up to 57.5 µM. In outline:
(§1)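 qHTS eight-point titrations against 0.2 nM LmPYK (E451W) in imidazole buffer pH 7.2 with 0.5 mM PEP, 0.1 mM ADP; 1 h, room temperature. Readout: PKLight luminescence, normalized to neutral DMSO wells.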
In general terms: Quantitative high-throughput screening tests each substance at several concentrations.

Assay [2] has as its target Pyruvate kinase PKM (Homo sapiens) (UniProt P14618). As to the kind of experiment: qHTS Assay for Activators of Human Muscle Pyruvate Kinase (AID 954; active = well fitted curve in the direction sought with a large enough effect, not every such curve was filed as active). Particulars: purified human muscle pyruvate kinase, luciferase-coupled luminescence, 1 h; series mostly up to 57.5 µM. In outline: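 Human PKM2 activity is measured as ATP generation, detected by luciferase-coupled luminescence. The enzyme (0.1 nM) acts on 0.5 mM PEP and 0.1 mM ADP for 1 h at ambient temperature; data are normalized to uninhibited and full-inhibition wells.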

Assay [3] concerns the target Muscarinic acetylcholine receptor M1 (Rattus norvegicus) (UniProt P08482). As to the kind of experiment: qHTS Assay for Antagonists of Acetylcholine Muscarinic M1 Receptor: Kinetic Measurement of Intracellular Calcium Response (AID 943). Note: nearly all actives have a fitted effect of over 75% in size. Note: potency is the fitted concentration of half-maximal effect. Particulars: M1-expressing cells, kinetic intracellular calcium fluorescence; series mostly up to 35.3 µM. In outline: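 CHO cells stably expressing rat M1 were loaded with no-wash Fluo-4 dye for 1 h at 37C, pre-incubated 10 min with compound, then challenged with EC80 carbachol (100 nM final); kinetic calcium read 4 min, peak/basal ratio.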

Assay [4] has the same target. As to the kind of experiment: qHTS Assay for Antagonists of Acetylcholine Muscarinic M1 Receptor: Measurement of IP-One Response (AID 944). Note: nearly all actives have a fitted effect of over 75% in size. Note: potency is the fitted concentration of half-maximal effect. As to conditions: CHO-M1 cells, IP-One HTRF, antagonist mode; series mostly up to 46.1 µM. In short, it runs like this: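 CHO cells expressing rat M1 receptor, recovered overnight, were pre-incubated 10 min with compound, then stimulated 30 min with carbachol at EC80 (200 nM) in LiCl-containing buffer, pH 7.4. IP1 accumulation was read by HTRF (620/665 nm).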

For assay [5], the target named is Pyruvate kinase (Leishmania mexicana) (UniProt Q27686). Kind of assay: qHTS Validation Assay for Activators of Leishmania Mexicana Pyruvate Kinase (AID 959). Particulars: purified L. mexicana pyruvate kinase, enzyme activity; series mostly up to 57.5 µM. In outline: as §1
Chain of Pyruvate kinase (Leishmania mexicana) (Q27686 2-499 E452W): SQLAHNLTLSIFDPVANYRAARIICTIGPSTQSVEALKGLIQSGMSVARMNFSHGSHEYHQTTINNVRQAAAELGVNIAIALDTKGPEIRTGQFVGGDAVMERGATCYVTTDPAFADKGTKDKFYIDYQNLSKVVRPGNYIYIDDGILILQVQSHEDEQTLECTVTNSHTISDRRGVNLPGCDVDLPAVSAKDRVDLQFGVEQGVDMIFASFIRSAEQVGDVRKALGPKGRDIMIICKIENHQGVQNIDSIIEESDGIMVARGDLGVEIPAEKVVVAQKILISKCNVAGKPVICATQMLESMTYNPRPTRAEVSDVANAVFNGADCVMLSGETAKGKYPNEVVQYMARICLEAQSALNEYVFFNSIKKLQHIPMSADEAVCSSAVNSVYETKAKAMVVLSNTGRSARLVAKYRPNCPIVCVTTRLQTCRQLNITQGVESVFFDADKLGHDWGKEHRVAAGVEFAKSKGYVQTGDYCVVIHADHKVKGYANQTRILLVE
Assay [6] deals with Pyruvate kinase PKM (Homo sapiens) (UniProt P14618). As to the kind of experiment: qHTS Assay for Inhibitors of Human Muscle Pyruvate Kinase (AID 958). Particulars: purified human PKM enzyme activity; series mostly up to 57.5 µM. In short, it runs like this:
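PKM2, human, >95% pure, 0.1 nM; PEP 0.5 mM (Km), ADP 0.1 mM; 50 mM imidazole pH 7.2, 50 mM KCl, 0.01% Tween 20, 0.05% BSA; 1 h RT; luciferase luminescence readout.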

A short description of assay [7]: MultiTox-Fluor Cytotoxicity Assay - LYMP1-001 - Dead Cells (AID 946). Particulars: LYMP1-001 lymphoblastoid cells, dead-cell protease fluorescence; series mostly up to 92.2 µM. In short, it runs like this:
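Cytotoxicity as increased dead-cell protease fluorescence (bis-AAF-R110, 485/520 nm), read 60 min after MultiTox-Fluor reagent. Human lymphoblastoid line exposed 16 h; Hill-fitted AC50, with DMSO as 0% and 15 uM tetraoctylammonium bromide as 100%.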

Assay [8] is described as follows: MultiTox-Fluor Cytotoxicity Assay - LYMP1-001 - Live Cells (AID 947). Particulars: LYMP1-001 lymphoblastoid cells, live-cell protease fluorescence viability; series mostly up to 92.2 µM.
Assay [9] is described as follows: MultiTox-Fluor Cytotoxicity Assay - LYMP1-002 - Live Cells (AID 955). As to conditions: LYMP1-002 lymphoblastoid live-cell protease fluorescence viability; series mostly up to 46.1 µM. In short, it runs like this:
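Human lymphoblastoid LYMP1-002 cells, 2500/well in complete medium, rested 5 hr at 37 C, then exposed to compounds for 16 hr at 37 C. Live-cell protease cleavage of GF-AFC read by fluorescence (Ex/Em 405/510) after 60 min at room temperature; AC50 from Hill fits.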

A short description of assay [10]: Cell Viability - LYMP2-003 (AID 965).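 Note: cells exposed to compounds for 24 h before reading; nearly all actives have a fitted effect of over 50% in size.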 Particulars: LYMP2-003 lymphoblastoid cell viability; series mostly up to 92.2 µM. In outline:
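Human lymphoblastoid cells (2500/well) were pre-incubated 5 hr at 37 C, then exposed to compounds over a concentration range for 24 hr at 37 C. Intracellular ATP was read by CellTiter-Glo luminescence; AC50 came from Hill-equation fits.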

Drawing on PubChem BioAssay (NCATS), this text covers Potency and outcome for 22 molecules.

Inconclusive results are not listed. A call without a number means that no potency is given here. Active and inactive are the calls of the source. Unless noted, calls come from the whole dose curve; as a rule, active = well fitted curve in the direction sought with a large enough effect; inconclusive = small, poorly fitted or top-dose-only effect, or another doubt; inactive = no such curve, though single readings can be large; an effect the other way counts as inactive or inconclusive.

Chain of Pyruvate kinase PKM (Homo sapiens) (P14618 whole entry, looked up): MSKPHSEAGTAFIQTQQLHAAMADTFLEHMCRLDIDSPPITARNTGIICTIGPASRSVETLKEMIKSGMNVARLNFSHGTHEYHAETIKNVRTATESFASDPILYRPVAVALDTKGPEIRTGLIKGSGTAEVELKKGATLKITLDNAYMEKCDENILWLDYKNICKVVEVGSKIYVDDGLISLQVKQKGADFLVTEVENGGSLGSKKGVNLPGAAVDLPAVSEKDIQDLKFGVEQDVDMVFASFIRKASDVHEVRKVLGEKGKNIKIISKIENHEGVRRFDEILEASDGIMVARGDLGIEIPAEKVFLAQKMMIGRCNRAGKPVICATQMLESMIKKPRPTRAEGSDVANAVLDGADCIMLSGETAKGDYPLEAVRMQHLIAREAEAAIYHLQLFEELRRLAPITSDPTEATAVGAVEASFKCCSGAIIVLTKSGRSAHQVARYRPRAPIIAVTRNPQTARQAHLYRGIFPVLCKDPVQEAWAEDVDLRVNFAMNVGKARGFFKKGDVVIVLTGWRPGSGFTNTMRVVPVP
Chain of Muscarinic acetylcholine receptor M1 (Rattus norvegicus) (P08482 whole entry, looked up): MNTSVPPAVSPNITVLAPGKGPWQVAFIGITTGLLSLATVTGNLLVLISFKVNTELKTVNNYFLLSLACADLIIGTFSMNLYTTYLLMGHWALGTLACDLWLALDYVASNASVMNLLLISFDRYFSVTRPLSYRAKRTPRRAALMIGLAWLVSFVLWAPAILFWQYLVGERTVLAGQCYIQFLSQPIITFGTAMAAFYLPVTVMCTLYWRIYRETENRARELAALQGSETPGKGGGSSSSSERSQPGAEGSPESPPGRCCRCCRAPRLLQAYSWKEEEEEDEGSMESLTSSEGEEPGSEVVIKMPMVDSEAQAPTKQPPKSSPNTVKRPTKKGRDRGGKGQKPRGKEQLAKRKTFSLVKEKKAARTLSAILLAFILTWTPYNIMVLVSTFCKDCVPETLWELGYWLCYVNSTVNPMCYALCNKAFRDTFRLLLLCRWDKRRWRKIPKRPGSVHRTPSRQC

As to `CNCC[C@H](Oc1ccc(C(F)(F)F)cc1)c1ccccc1`, in [1], the Potency result was “inactive”. The molecule was classed as inactive in [2].
Regarding `CC(C)(C=O)Cc1cc(C(C)(C)C)c(O)c(C(C)(C)C)c1`, the Potency entry in [3] and in assay [1] was “inactive” throughout. The result in assay [2] was inactive.
As to `COc1cc(OC)c(/C=C2/C(=O)Nc3ccccc32)c(OC)c1`, in assay [1], the Potency result is “inactive”. In addition, in assay [2], the molecule was classed as inactive.
Turning to `COc1ccccc1N1CCN(CCCCNS(=O)(=O)c2cccc3c(N(C)C)cccc23)CC1`, the Potency in [3] was 11.2 µM (active). For the same molecule, the Potency entry in [1] was “inactive”. Besides, the molecule was classed as inactive in [2].
For `NO`, the Potency result in assay [4] and in assay [1] was “inactive” each time. Moreover, the molecule was classed as inactive in [2].
As to `CC(C)NC[C@H](O)COc1cccc2[nH]ccc12`, in assay [1], the Potency result was “inactive”. For the same molecule, in [2], the outcome was inactive.
Take `N#C/C(=C\c1ccc(O)c(O)c1)C(=O)c1ccc(O)c(O)c1`: the Potency entry in assay [3] and in assay [1] was “inactive” throughout. Moreover, the result in [2] was inactive.
As for `CN1CCc2cc(NC(=O)Nc3cccnc3)ccc21`, the Potency entry in assay [3] and in [5] was “inactive” in each case. Also, the Potency in assay [1] is 20 µM (active). For the same molecule, the outcome in assay [2] was inactive.
With `O=C(Nc1ccccc1)c1cc([N+](=O)[O-])ccc1Cl`, the Potency result in assay [4] and in assay [5] was “inactive” throughout. The outcome in assay [2] was inactive.
Take `COc1ccccc1CNCCCCCCNCCCCCCCCNCCCCCCNCc1ccccc1OC`: the Potency entry in assay [1] was “inactive”. Further, the call in [2] was inactive.
With `NCCCCCCCCCCN`, the Potency entry in assay [4] and in [1] was “inactive” throughout. In addition, the molecule was classed as inactive in assay [2].
As to `CCCn1c(=O)c2[nH]c(-c3ccc(OCC(=O)NCCN)cc3)nc2n(CCC)c1=O`, the Potency entry in assay [1] was “inactive”. Besides, the molecule was called inactive in assay [2].
Regarding `Cc1cc(NC(=O)Nc2ccc3c(ccn3C)c2)sn1`, the Potency result in assay [3] and in assay [5] was “inactive” throughout. The call in assay [2] was inactive.
`CN1[C@@H]2CC[C@H]1CC(OC(c1ccccc1)c1ccccc1)C2` (stereo partly drawn): the Potency result in [1] was “inactive”. The outcome in [2] was inactive.
As for `O=C1NC(O)=NC1(c1ccccc1)c1ccccc1`, in assay [1], the Potency result is “inactive”. Further, the result in [2] was inactive.
In the case of `CN=c1nc(-c2ccccc2)n(-c2ccccc2)s1`, the results for the Potency in assay [4], in assay [1] and in assay [6] were 12.6 µM (active), 5.01 µM (active) and 25.1 µM (active), respectively. Also, in assay [2], the call was inactive. In addition, the Potency result in [5] is “inactive”.
For the molecule `Oc1ccccc1O`, the Potency result in assay [1], in [7], in assay [8], in [9] and in assay [10] was “inactive” each time. Also, the molecule was called inactive in assay [2].
As for `Cc1ccc(O)c(N=Nc2ccccc2)n1`, the Potency result in assay [4] and in [5] was “inactive” in each case. The Potency in assay [1] and in [6] was 6.31 µM (active) in each case. The molecule was classed as inactive in [2].
For `NCCNC(=O)c1ncsc1-c1cccc(F)c1`, the Potency entry in assay [4] and in assay [1] was “inactive” each time. For the same molecule, in assay [2], the outcome was inactive.
Take `COc1ccc(/C=C/C(=O)Nc2ccccc2C(=O)O)cc1OC`: the Potency result in [4] and in assay [5] was “inactive” in each case. The Potency in assay [1] was 12.6 µM (active); in assay [6] it was 20 µM (active). In addition, the call in [2] was inactive.
As to `COC1=C(OC)C(=O)c2ccccc2C1=O`, in [1], the Potency result is “inactive”. The result in [2] was inactive.
As to `COC(=O)c1c(C)[nH]c(C)c1C(=O)c1ccccc1Cc1ccccc1`, the Potency entry in [4] and in assay [1] was “inactive” in each case. The outcome in assay [2] was inactive.
